# A selection: hits, their analogues and other compounds. The true share with any hit is near 1.4%.
# Mtb MbtI inh – MbtI salicylate synthase inhibition | actives 0.89% (n = 100,000) | purified MbtI enzyme, fluorescence intensity read-out | inhibition, % (concentration not given with the values) | AID 493033 | P9WFX0; in the data active = inhibition mostly above about 56%, no sharp cut-off; inactive = mostly below about 77%
# PV pol inh – inhibitors of poliovirus RNA polymerase binding and polymerization; % elongation, % (compound at 16.7 µg/mL); P03300; actives 0.66% (n = 150,000); AID 588519; poliovirus polymerase elongation, fluorescence polarization; active compounds read low; in the data active = % elongation below about 90%
# MenB inh – Mtb MenB enzyme inhibition; MenB enzyme assay, absorbance read-out; inhibition, % (concentration not given with the values); actives 0.43% (n = 100,000); in the data active = inhibition above about 21%, passing the limit was not always enough
# Target sequence (P9WNP5 whole entry, looked up): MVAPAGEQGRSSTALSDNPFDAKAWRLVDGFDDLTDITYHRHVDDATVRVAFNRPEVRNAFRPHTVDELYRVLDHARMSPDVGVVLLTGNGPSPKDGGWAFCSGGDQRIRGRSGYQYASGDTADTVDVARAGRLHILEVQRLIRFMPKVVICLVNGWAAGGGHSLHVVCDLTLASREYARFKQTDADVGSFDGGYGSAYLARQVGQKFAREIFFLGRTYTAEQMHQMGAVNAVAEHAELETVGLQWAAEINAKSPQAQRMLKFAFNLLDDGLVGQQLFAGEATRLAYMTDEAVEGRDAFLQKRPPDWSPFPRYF
# * marks the source's active call; other numbers are inactive results; . = no result given.
SMILES,Mtb MbtI inh,PV pol inh,MenB inh
COc1ccc(S(=O)(=O)Nc2cc(C(=O)NC3CCCCCCC3)ccc2N2CCOCC2)cc1,-11,100,-9
CC1CCN(C(=O)c2cc(N(C)S(=O)(=O)c3ccccc3)ccn2)CC1,-5,101,7
O=C(NCc1ccco1)c1cc2c(Cl)nc3ccccc3c2s1,6,99,12
CO[C@@H]1[C@@H](OC(N)=O)[C@@H](O)[C@H](Oc2ccc3c(O)c(NC(=O)c4ccc(O)c(CC=C(C)C)c4)c(=O)oc3c2C)OC1(C)C,4,99,2
O=C1C(Nc2ccccc2)=CC(=O)c2ncccc21,3,82*,-7
CCN(CC)C(=O)COc1ccccc1C(=O)NCc1ccccc1,-6,102,27*
Cc1c(N=Cc2cc(Br)cc(Br)c2O)cccc1C(=O)O,-13,88*,-56
COc1ccc(N2C(=O)c3ccccc3NC23CCCC3)cc1,-46,99,-22
Cn1ccnc1P(=S)(c1nccn1C)N1CCOCC1,87*,80*,-1
Oc1ccc(C2N(c3ccccc3)CCN2c2ccccc2)cc1,.,106,8
C=CCn1c(Sc2c3c(nc4ncnn24)CCC3)nnc1-c1ccccc1,1,100,-15
CC(/C=C/c1ccco1)=N\NC(=O)Cc1cccc2ccccc12,28,103,-12
COCc1nnc(NC(=O)c2cc(OC)c(OC)c(OC)c2)s1,.,103,.
Nc1nonc1C(=O)NCCN=Cc1ccccc1O,6,106,-9
NC(=O)N/N=C/c1cn(-c2ccccc2)nc1-c1ccccc1,-6,100,7
CN(C)S(=O)(=O)c1cccc(C(=O)O)c1,-8,99,4
O=C(O)c1cccnc1SC1CC(=O)N(c2ccc(Cl)cc2)C1=O (configuration not stated),66*,105,-17
C1=C(C23CC4CC(CC(C4)C2)C3)SC2=NCCN12,69*,99,-7
COC(=O)C1CCN(C(c2ccc(F)cc2)c2ccc(F)cc2)CC1,1,100,20*
O=c1c(Cl)c(Cl)cnn1-c1ccc(C(F)(F)F)cn1,20,88*,-31
Cc1nn(C)c2c1S(=O)(=O)N=C(N1CCOCC1)S2,4,81*,-11
COc1ccc(N2C(=O)/C(=C\c3ccco3)N=C2SCC(=O)N2CCc3ccccc32)cc1Cl,1,98,-24
Clc1ccccc1C1=NC2=S(O1)OC(c1ccccc1Cl)=N2,80*,96,6
CCn1c(-c2nonc2NC(C)=O)n[nH]c1=S,65*,102,-6
C=CCc1ccccc1OCC(N)=O,-19,101,-34
SMILES,Mtb MbtI inh,PV pol inh,MenB inh
CCCn1c(=S)[nH]c2c1c(=O)[nH]c(=O)n2C,77,103,-1
Cc1ccc(Cl)cc1N1CCN(C(=O)CCNS(=O)(=O)c2ccc3c(c2)CCC(=O)N3)CC1,-9,101,-19
O=C(NC1(O)C(=O)c2ccccc2C1=O)c1ccccc1,-3,67*,2
CCOC(=O)c1c(NC(=O)c2cc(-c3ccc(Br)cc3)on2)sc(C(C)=O)c1C,.,102,.
C=CCC1N(c2ccccc2)C(=O)C2C(C(=O)O)C3C=CC21O3 (configuration not stated),6,102,-57
Cc1n[nH]c(C)c1SCC(=O)O,10,105,-13
COC(=O)CSc1ncc(C#N)c(N)n1,34,102,17
Cc1nc(-c2ccc3c(c2)OCCO3)cs1,92*,78*,-13
Cc1cc(=O)[nH]c(NNS(=O)(=O)c2ccc3ccccc3c2)n1,12,104,1
O=c1[nH]nc(Sc2ncn[nH]2)c(=O)[nH]1,10,98,-8
COC(=O)C1C(=O)CC(=O)CC1c1ccco1 (configuration not stated),1,100,40*
Nc1ccccc1N=c1cc(-c2ccc3c(c2)OCO3)oc2ccccc12,-2,105,-10
COc1ccc(OC)c(NC(=S)N(CCc2c(C)[nH]c3ccc(F)cc23)Cc2ccco2)c1,1,103,-54
CC12CCC(=O)N1C(C(=O)O)Cc1c2[nH]c2ccccc12 (configuration not stated),-5,85*,-18
Cc1cc(=O)n2nc(N3CCCC(C(=O)NC4CCN(Cc5ccccc5)CC4)C3)sc2n1 (configuration not stated),-11,100,-2
Cc1cccc(Cn2c(=O)n(CC3CCC(C(=O)N4CCOCC4)CC3)c(=O)c3sccc32)c1 (configuration not stated),.,107,.
CCOC(=O)c1c(-c2ccc(C)cc2)csc1NC(=O)c1cc(-c2ccc(C)c(F)c2)on1,.,111,.
c1ccc(OCCCn2cnc3ccccc32)cc1,1,104,-17
CCN(CC)Cc1cc(Nc2ccnc3cc(Cl)ccc23)ccc1O,24,101,-6
O=C(Cn1cnc2ccccc21)OCC(=O)c1ccc(Cl)s1,-4,112,-17
COCCNC(=O)CCC(=O)NNc1nc2ccccc2c2nc(C)nn12,.,30*,.
O=C(NCc1ccccc1)/C(=C\c1ccccc1)NC(=O)c1ccccc1,-8,104,-13
O=C1c2ccccc2C(=O)N1Cn1ncc(Cl)c(Cl)c1=O,1,106,-16
COCCCNC(=O)c1cc2c(-c3cccc(OC)c3)nn(C)c2s1,.,103,.
O=C(CSc1nnc(Cc2ccccc2)o1)N(c1ccccc1)c1ccccc1,75*,98,33
SMILES,Mtb MbtI inh,PV pol inh,MenB inh
CCc1ccccc1NC(=O)Cn1c(=O)n(CCc2ccccc2)c(=O)c2sc3ccccc3c21,.,100,.
CC1(C)CC(=O)C(C=Nc2ccc(S(N)(=O)=O)cc2)=C(O)C1,4,100,3
C/C(=N\NC(=O)c1nc(Cl)c(Cl)c(N)c1Cl)c1cc(O)ccc1O,56*,105,-19
CC1(C(=O)NN)NC2(CCCCC2)Cc2ccccc21 (configuration not stated),-1,100,-12
COC(=O)c1c(-c2cccs2)csc1NC(=O)c1cc(OC)c(OC)c(OC)c1,.,73*,.
NC(=NS(=O)(=O)c1ccccc1)c1ccccc1F,-14,104,.
CC(C)c1ccc(NCc2nc(-c3ccc(Cl)cc3Cl)no2)cc1,-10,102,-22
Cc1noc(C)c1CSc1ccccc1C(=O)NC(C)c1ccc(-n2ccnc2)cc1 (configuration not stated),99*,98,5
C=CCc1cccc(/C=N/n2c(-c3ccccc3C)n[nH]c2=S)c1O,13,98,-59
CN(N)P(=O)(c1ccccc1)c1ccccc1,.,105,-14
O=C(NCCc1nc2ccccc2[nH]1)c1cccs1,.,99,-12
Cc1ccc(-n2c(SCC(N)=O)nc3ccccc3c2=O)cc1,.,102,-49
Oc1ccc(C=NCc2ccco2)cc1,16,100,17
NNC(=O)c1cc2ccccc2[nH]1,16,100,4
COc1ccc(N2CCN(C(=O)c3cccnc3Nc3ccccc3F)CC2)cc1,5,102,-7
O=C(CSC1=Nc2ccccc2C2CC=NN12)Nc1ccc2c(c1)CCC2 (configuration not stated),17,3.0*,-124

# Compound activity: PubChem BioAssay, ICCB-Longwood Screening Facility, Harvard Medical School
